In PubChem BioAssay (EPA / NIEHS) one finds AC50 and outcome data, which are given here for 40 compounds.

The source made the active and inactive calls. Rule for the calls: active = hit-call score of the fitted dose curve at least 0.9, where 1 is the maximum; inactive = score below 0.9.

A short description of this experiment: APR_HepG2_NuclearSize_72hr: Apredica 72-hour HepG2 Assay for Nuclear Size (AID 2282925). Conditions: high-content imaging, actives raise or lower the signal. Here is the method:
APR_HepG2_72hr is a cell-based, multiplexed-readout assay that uses HepG2, a human liver cell line, with measurements taken at 72 hours after chemical dosing in a 384-well plate.APR_HepG2_NuclearSize_72hr is one of 10 assay component(s) measured or calculated from the APR_HepG2_72hr assay. It is designed to make measurements of cell phenotype, a form of morphology reporter, as detected with fluorescence intensity signals by HCS Fluorescent Imaging technology.Data from the assay component APR_HepG2_NuclearSize_72hr was analyzed into 1 assay endpoint. This assay endpoint, APR_HepG2_NuclearSize_72hr, was analyzed with bidirectional fitting relative to DMSO as the negative control and baseline of activity. Using a type of morphology reporter, measures of all nuclear dna for gain or loss-of-signal activity can be used to understand the signaling at the nuclear-level. Furthermore, this assay endpoint can be referred to as a primary readout, because this assay has produced multiple assay endpoints where this one serves a signaling function. To generalize the intended target to other relatable targets, this assay endpoint is annotated to the cell morphology intended target family, where the subfamily is organelle conformation.
Cells were treated with dimethyl sulfoxide (DMSO) as a solvent control at a final concentration of 0.5% v/v or with compounds in DMSO with a resulting final DMSO concentration of 0.5% v/v. Compound treatment was done at concentrations of 0.39, 0.78, 1.56, 3.12, 6.24, 12.5, 25, 50, 100, and 200 uM in duplicate on each plate. Cells were treated with compounds for 1, 24, or 72 hr. Carbonyl […] m-chloro-phenylhydrazone (CCCP) and taxol were used as positive controls for mitochondrial function and cytoskeletal stability, respectively; DMSO served as the negative control for this experiment. Cells were fixed by the direct addition of 50 uL formaldehyde in Hank's Balanced Salt Solution (HBSS) to a final concentration of 3.7%. After incubation in the fixation medium for 30 min at room temperature (293-298 K), cells were rinsed twice with HBSS and treated with cell permeabilization buffer (16 uL of 0.5% Triton X-100) for 10 min at room temperature (293-298 K) before labeling. For mitochondrial membrane potential and mitochondrial measurements, pre-fixed cells were incubated with 50 uL of MitoTracker Red CMXRos (Invitrogen) at a concentration of 250 nM for 30 min before fixation. In the remaining cases, post-fixed cells were labeled by incubation with a multiplexed mixture of primary antibodies in HBSS for 60 min at room temperature (293-298 K) to detect immunoreactivity of c-Jun (1:500), phospho-histone H3 (1:100), phospho-histone H2A.x (1:200), p53 (1:400), alpha-tubulin (1:200) and Hoechst 33342 (2 ug/mL). Cells were labeled for multiplexed imaging on two separate plates: a) Hoechst 33342, MitoTracker Red, phospho-histone H3, and alpha-tubulin, and b) Hoechst 33342, phospho-histone H2A.x, and c-Jun. A final rinse with HBSS (50 uL) was performed before analysis. The primary and secondary antibodies for the proteins were phospho-histone H3 (rabbit anti-phospho-histone H3 and FITC-donkey anti-rabbit IgG), phospho-histone H2A.x (mouse anti-phospho-histone H2A.x and FITC-donkey anti-mouse IgG), c-Jun (rabbit anti-phospho-c-Jun and Cy3-donkey anti-rabbit IgG), p53 (sheep anti-p53 and Cy5-donkey anti-sheep IgG), alpha-tubulin (mouse anti-alpha-tubulin and Cy5-donkey anti-mouse IgG). These antibodies are available as the CellCiphr HepG2 assay kit (Millipore).Digital images of each well were captured using a Cellomics ArrayScan VTI (Thermo Scientific Cellomics) (0.8 NA objective, 0.63x optical coupler, and XF-93 filter set) at 20x magnification. The images were acquired using the autofocus feature of the ArrayScan instrument, which entails the following steps. First, the camera focuses on channel 1 (Hoechst 33342), where nuclei are identified. Second, a Z offset of 1 um is used for capturing mitochondria (MitoTracker Red). […]
For orientation: AC50 means the concentration at which the activity in the assay is half-maximal. With `O=[N+]([O-])C(Br)(CO)CO`, the AC50 is 163 µM (active). For `O=C(Oc1ccc(Br)cc1)N1CCN2CCC1CC2`, the outcome was inactive. Same read-out and setting: to `c1ccc2c(c1)oc1ccccc12` belongs “inactive”; to `Cc1ccc(N=C=O)cc1N=C=O`, “inactive”; to `N#CC(Br)(Br)C(N)=O`, “inactive”.

Regarding `COC(=O)c1ccccc1N`, the result was inactive. On the same count and under the same terms, with `CCN(CC)CCO` the entry was “inactive”.

As for `OCCCl`, the outcome was inactive. For `O=C(Nc1ccccc1)c1ccccc1I`, the compound was classed as inactive. The same measure, in the same setting: to `CC(O)CCO` (stereo not given) belongs “inactive”; to `C[C@]12C=CC3=C4CCC(=O)C=C4CC[C@H]3[C@@H]1CC[C@@H]2O`, “inactive”; to `CS(=O)(=O)NC(=O)c1cc(Oc2ccc(C(F)(F)F)cc2Cl)ccc1[N+](=O)[O-]`, “inactive”. Still for that read-out and setting: with `CCOC(=O)[C@]1(c2ccccc2)Oc2ccccc2[C@@H]1N` the entry was “inactive”; with `Nc1ccc(N=Nc2ccccc2)cc1`, “inactive”.

As to `ClC1=C(Cl)C2(Cl)C3C(Cl)C=CC3C1(Cl)C2(Cl)Cl` (stereo not given), the compound was called inactive. The same measure, in the same setting: with `CC(C)(C)OOC(=O)c1ccccc1` the entry was “inactive”; with `Clc1ccc(C(c2ccc(Cl)cc2)C(Cl)(Cl)Cl)cc1`, “inactive”.

On to `CCC(C)c1ccc(O)cc1` (stereo not given), for which the call was inactive. Still for that read-out and setting: to `C[N+](C)(C)CC1CO1` (stereo not given) belongs “inactive”. For `Oc1ccc2ccc3cccc4ccc1c2c34`, the half-maximal activity concentration (AC50) is 69.6 µM (active). Take `Cc1ccc([N+](=O)[O-])cc1`: the result was inactive. For the compound `O=P(OCCCl)(OCCCl)OCCCl`, the compound was called inactive. The same measure, in the same setting: with `CC(C)(OOC(C)(C)c1ccccc1)c1ccccc1` the entry was “inactive”; with `O=[N+]([O-])c1ccc(Oc2ccc(Cl)cc2Cl)cc1`, “inactive”. Still for that read-out and setting: to `CCCCC(CC)COC(=O)c1ccc(C(=O)OCC(CC)CCCC)c(C(=O)OCC(CC)CCCC)c1` (stereo not given) belongs “inactive”; to `O=C1CCCO1`, “inactive”; to `c1ccc2c(c1)-c1cccc3cccc-2c13`, “inactive”. The same measure, in the same setting: with `CN(C)c1ccccc1` the entry was “inactive”; with `CN(C)[C@@H]1C(=O)C(C(N)=O)=C(O)[C@@]2(O)C(=O)C3=C(O)c4c(O)cccc4[C@@](C)(O)[C@H]3C[C@@H]12`, “inactive”; with `Brc1ccc(Oc2ccccc2)cc1`, “inactive”. As to `CC(C)N(Cc1ccccc1)C(=O)C(C)(C)C`, the compound was classed as inactive.

With `COP(=S)(OC)SCN1C(=O)c2ccccc2C1=O`, the compound was classed as inactive. Same read-out and setting: to `Clc1ccccc1Cl` belongs “inactive”. Still for that read-out and setting: to `Oc1ccccc1Cl` belongs “inactive”; to `O=C(N[C@H](c1ccccc1)[C@@H]1CN2CCC1CC2)c1c(Cl)ccc(C(F)(F)F)c1Cl`, “inactive”.

For `OCCCBr`, the outcome was inactive. On the same count and under the same terms, to `CCCCCOC(=O)c1ccccc1C(=O)OCCCCC` belongs “inactive”; to `CCOc1cccc(C2(N3CCN(c4ccccc4)CC3)CCC(C)CC2)c1` (stereo not given), “inactive”; to `CCCSC(=O)N(CCC)CCC`, “inactive”. As for `CCNS(=O)(=O)C(F)(F)C(F)(F)C(F)(F)C(F)(F)C(F)(F)C(F)(F)C(F)(F)C(F)(F)F`, the half-maximal activity concentration (AC50) is 105 µM (active).
